# Bioassay records (PubChem BioAssay)
# Rows were chosen to be rich in hits. Some 11% of all compounds tested hit in one or more screens of this group.
# USP17 inh: human USP17-like deubiquitinase inhibition. inhibition, % at 50 µM. purified USP17, Ub-rhodamine cleavage fluorescence, 3 h. AID 1645855. 47,000 tested, 6.5% active. A8MUK1
# USP30 inh: human USP30 deubiquitinase inhibition. Q70CQ3. purified USP30, Ub-rhodamine cleavage fluorescence. inhibition, % at 25 µM. 47,000 tested, 5.3% active
# Target sequence (Q70CQ3 whole entry, looked up): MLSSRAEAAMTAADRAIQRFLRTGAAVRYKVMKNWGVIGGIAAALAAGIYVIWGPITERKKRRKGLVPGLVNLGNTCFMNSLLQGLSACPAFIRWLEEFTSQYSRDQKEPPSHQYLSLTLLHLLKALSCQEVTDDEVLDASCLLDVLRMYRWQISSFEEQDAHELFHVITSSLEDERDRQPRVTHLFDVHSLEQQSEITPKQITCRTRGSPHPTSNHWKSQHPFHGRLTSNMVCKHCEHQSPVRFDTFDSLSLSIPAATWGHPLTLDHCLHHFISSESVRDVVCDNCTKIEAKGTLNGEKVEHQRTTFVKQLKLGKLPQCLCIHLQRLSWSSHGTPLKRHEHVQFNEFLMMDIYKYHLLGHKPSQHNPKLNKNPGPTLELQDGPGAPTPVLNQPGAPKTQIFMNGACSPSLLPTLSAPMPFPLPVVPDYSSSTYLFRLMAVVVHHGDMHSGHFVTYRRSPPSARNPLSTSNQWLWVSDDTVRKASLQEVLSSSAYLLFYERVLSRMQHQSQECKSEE
# USP28 block: blocks human USP28 ubiquitin-rhodamine cleavage | inhibition, % at 25 µM | 47,000 tested, 3% active | purified USP28, Ub-rhodamine cleavage fluorescence, 30 min | Q96RU2
# The depositor's hits bear a star; i = inactive; nt = not tested or not shown. Cut-off read from the data, not from the text of the source: active = inhibition above about 30%; inactive = the rest.
SMILES,USP17 inh,USP30 inh,USP28 block
Cc1cc(N)n(-c2nc3ccccc3s2)n1,36*,41*,17
O=C(NC1CCCC1)C(c1ccncc1)N(C(=O)c1ccc(-c2ccccc2)[nH]1)c1ccccc1 (centres undefined),-8,-19,0
Cn1cc(NC(=O)Nc2cccc3ccccc23)c2ccccc21,63*,-60,0
COc1cccc2c1OCC(=O)N(c1ccc(C#N)cc1)C2,-1,7,3
COc1ccccc1NC(=O)c1cn(-c2ccccc2)nc1-c1cccnc1,-7,-11,1
Cc1c(OCc2ccccc2)noc1C1CCN(C(=O)CCN)CC1,-19,7,41*
CCCCc1nc2sc3c(SCC(=O)N4CCCCC4)ncnc3c2c2c1CCC2,-8,nt,nt
COc1cccc(-c2cc3n(C)c(C)c(CCC(=O)NCc4ccccc4)c(=O)n3n2)c1,-4,0,0
O=c1c2nnn(Cc3ccccc3)c2ncn1Cc1nc(-c2cccc(Cl)c2)no1,-7,36*,14
O=C(NC1CCCCCC1)c1cn(-c2cc(N3CCOCC3)ncn2)cn1,-2,3,7
COc1cccc(NC(=O)Nc2nccn(-c3ccc(F)cc3)c2=O)c1,54*,10,-8
CCN1[C@H]2CCN(C(=O)c3ccccc3)CC[C@@H]2Oc2ccccc2S1(=O)=O,-4,-7,-15
CCOCCCN1C(=O)c2ccc(-c3ccco3)n2CC1(C)C(=O)NC1CCCC1 (centres undefined),-22,-225,-48
O=C(Nc1cccc(F)c1)c1cccc2c1C(=O)N(CC1CCCO1)C2 (centres undefined),-26,-29,-8
Cc1noc(C)c1COc1cccc(C(=O)Nc2ccccc2)c1,7,6,17
O=C(c1cc(-c2cccnc2)n[nH]1)N1CCC(C(=O)N2CC=C(c3ccccc3)CC2)CC1,6,-1,4
CC(=O)Nc1c(-c2ccc(F)cc2)c(C)nn1-c1ccc(C(=O)NCc2ccccn2)cc1,4,2,12
CN(C1CCCCC1)S(=O)(=O)N1CCCC(C(=O)NCc2ccccc2Cl)C1 (centres undefined),-1,12,-5
CCN1c2ccc(F)cc2C(=O)NC12CCN(C(=O)c1ccccc1)CC2,0,0,3
O=C(CN1CCCN(Cc2ccccc2)S1(=O)=O)Nc1ccc(F)cc1,21,33*,17
O=C(Cn1c(=O)[nH]c2c(-c3ccccc3)c[nH]c2c1=O)N1CCCCCC1,-48,-100,-23
O=C(NC1CCN(c2nc(-c3cccnc3)nc3ccccc23)CC1)c1cccnc1,9,3,52*
Cn1c(=O)c2cn3c4ccccc4nc(-c4cccnc4)c3c2n(C)c1=O,-1,0,-10
CCCCN1CCN(c2ccc3c(c2)CCC3)C1=O,4,-1,8
O=C(CSc1nc2cc(S(=O)(=O)Nc3ccccc3Cl)ccc2o1)Nc1ccc(N2CCOCC2)cc1,nt,53*,23
SMILES,USP17 inh,USP30 inh,USP28 block
COc1ccc(NC(=O)c2[nH]nc3c2COc2ccccc2-3)c(OC)c1,77*,10,21
CN(Cc1cc2ccccc2[nH]c1=O)C(=O)c1ccc(Cl)cc1,-2,3,6
C=C1NC(=O)[C@@H](CC)NC(=O)CNC(=O)[C@H](Cc2c[nH]c3cccc(OC)c23)NC(=O)[C@H](Cc2c[nH]c3ccccc23)NC(=O)c2csc(n2)[C@@H](C)NC(=O)CN(C)C1=O,32*,8,-2
CCc1cccc(Nc2nc3ccncc3n(Cc3ccccc3)c2=O)c1,nt,0,-18
CC(c1ccccc1)n1c(-c2ccc(F)cc2)nc2c(c(=O)c3ccccc3n2C)c1=O (centres undefined),60*,27,13
Cc1cc2c3c([nH]c2cc1S(=O)(=O)N(C)C1CCCCC1)CCCC3=O,49*,-23,1
Cc1ccc(C(=O)N2CCC3(CC2)COCCN(CC(=O)N(C)C)C3)cc1,4,21,7
O=C(/C=C/c1ccc(Cl)cc1)N1CCc2ccccc2C1,nt,5,0
Cc1cc(=O)n(CC(=O)Nc2ccc(F)c(F)c2)c(N2CCCCC2)n1,3,6,8
Cc1ccccc1CC(=O)Nc1nnc(C2CC2)s1,41*,1,-3
COc1ccccc1CNC(=O)c1[nH]cnc1C(=O)NCCc1c[nH]c2ccccc12,-16,-1,0
CCc1ccc(-c2nc(SC(C)C(=O)NC3CCCc4ccccc43)n[nH]2)cc1 (centres undefined),48*,40*,12
COc1c(O)c(C)c(C)c(O)c1OC (tested in a mixture with another compound),29,15,4
O=C(Nc1ccc(F)cc1F)c1ccc(-c2nc(-c3ccc(F)cc3)cs2)cc1,3,2,3
COc1ccc2nc(NC(=O)CCn3c(-c4ccccc4)cc(C(C)=O)c3C)sc2c1,7,7,1
COc1ccc2oc(=O)c(C(=O)N3CCN(c4ccc(C)c(C)c4)CC3)cc2c1,-20,8,-44
Cc1cc(C)cc(C(=O)N2CCC(n3cnnc3-c3ccccc3)CC2)c1,-30,4,-5
O=S(=O)(c1ccccc1)N1CCC2(CC1)COCCN(Cc1cccnc1)C2,-3,-1,5
Cc1cccc(-c2nn(-c3ccc(F)cc3)cc2C(=O)NCCN2CCOCC2)c1,-17,-26,-14
COc1ccc(NC(=O)Cc2ccccc2F)cc1S(=O)(=O)N1CCCCC1,nt,8,10
Cc1c(C(=O)NCCCN2CCOCC2)oc2ccc3c(c12)C(=O)CC(C)(c1ccc(Cl)cc1)O3 (centres undefined),10,19,42*
CCCCN1CC(C(=O)Nc2ccc(C(=O)Nc3ccc(Cl)c(Cl)c3)cc2)CC1=O (centres undefined),-9,-20,-20
COc1ccccc1C(=O)Nc1cccc(S(=O)(=O)N2CCc3sccc3C2)c1,-11,-29,-6
Cc1ccc(NC(=O)CCS(=O)(=O)c2ccc3c(c2)OCC(=O)N3)cc1Cl,-4,-16,11
COc1ccc(-c2cc(-c3nnc4n3CCCCC4)n(-c3ccccc3)n2)cc1,15,28,60*
COc1cccc(-c2cc(CNC(=O)COc3ccc(F)cc3)no2)c1,3,35*,12
COc1cccc(OC)c1C(=O)Nc1cccc(-c2ccc(N3CCN(C)CC3)nn2)c1,41*,-13,4
O=C(Nc1nnc(C2CC(=O)N(c3ccc(OC(F)(F)F)cc3)C2)o1)C1CCCCC1 (centres undefined),-3,0,-12
CCN1C(=O)c2cccnc2Sc2cc(NC(=O)CCc3ccc(OC)cc3)ccc21,-11,-78,12
O=S(=O)(c1ccc(F)cc1)N1CCN(c2cnn3cnnc3c2)CC1,7,5,8
